Reference: PubChem BioAssay AID2596 (National Center for Advancing Translational Sciences (NCATS), 2010)
Results filed as inconclusive are left out. Values without a mark were called inactive. Active and inactive are the calls of the source. Calls come from the whole dose curve; as a rule, active = well fitted inhibition curve with a large enough effect; inconclusive = small, poorly fitted or top-dose-only effect, or effect the other way; inactive = flat fitted curve, though single readings scatter.

Target: Lysosomal acid glucosylceramidase (Homo sapiens) (UniProt P04062)
Experiment: qHTS Assay for Inhibitors and Activators of N370S glucocerebrosidase as a Potential Chaperone Treatment of Gaucher Disease: Purified N370S Glucocerebrosidase Cleavage of Glucosylceramide
Settings: purified N370S GCase; series mostly up to 77.6 µM; activity change, negative = inhibition: at the top concentration
From the text: NIH Chemical Genomics Center [NCGC]
NIH Molecular Libraries Probe Production Centers Network [MLPCN]
Assay Submitter (PI): Wei Zheng
Glucocerebrosidase (GC) catalyzes the hydrolysis of beta-glucocerebroside to glucose and ceramide in lysosomes. Mutations in the glucocerebrosidase gene result in Gaucher disease, an autosomal recessive lysosomal storage disorder. Many of the mutations encountered in patients with Gaucher disease are missense alterations that may cause misfolding, decreased stability and/or mistrafficking of this lysosomal protein. […] These inhibitors include iminosugar analogs and three non-iminosugar inhibitors identified from a previous HTS of 62,000 compounds with the wild type recombinant enzyme. However, the enhancement of enzyme activity by the chaperone action of an enzyme inhibitor must be balanced against the direct inhibition of the enzyme. An enzyme activator could also function as a chaperone by binding to the enzyme and helping to correct its misfolding and mistrafficking. While activators for GC have not yet been identified, they may have better therapeutic potential than inhibitors. Therefore the discovery and development of chemical activators may provide a new strategy for the chaperone therapy.
We have optimized a new assay using N370S mutant GC derived from the spleen of a Gaucher patient. […] In addition, the MLPCN compound library has expanded, which increases the chance of finding new and better probes.
This assay characterizes compound activity using purified, mutant enzyme cleavage of the native substrate for the enzyme instead of mutant enzyme from tissue homogenate. Compound activity differences may be due to the absence of endogenous cofactors found in tissue homogenate as well as inherent differences in enzyme stability and catalytic activity using the difference substrates.
NCGC Assay Protocol Summary:
This is an enzyme assay using glucosylceramide from soy (Avanti Polar Lipids Catalog #: 131304P) as the substrate and recombinant human glucocerebrosidase as the enzyme preparation. Upon hydrolysis of the substrate, the glucose product can be detected using the Amplex Red Glucose Oxidase Assay Kit (Invitrogen catalog #: A22189). The product of this reaction can be read with a fluorescence plate reader with an excitation at 573 nm and an emission at 610 nm. Data were normalized to the controls for basal activity (without enzyme) and 100% activity (with enzyme). The AC50 values were determined from concentration-response data modeled with the standard Hill equation.
Assay buffer for enzyme reaction: 50 mM citric acid (titrated with potassium phosphate to pH 5.9), 0.01% Tween-20 (pH 5.9 is an optimal condition for this enzyme assay)
Assay buffer for Amplex Red reaction: Tris-HCl, pH 7.5
1536-well assay protocol for the glucocerebrosidase assay:
(1) Add 2 ul/well glucocerebrosidase enzyme solution (5 nM final)
(2) Add 23 nL compounds in DMSO solution. The final titration was 0.7 nM to 77 uM.
(3) Add 1 ul of glucosylceramide solution (50 uM final)
(4) Incubate at 37C for 40 min
(5) Add 2 ul tris-HCl buffer with Amplex Red reagents
(6) Incubate 45 min at room temperature.
(7) Detect the assay plate in a ViewLux plate reader (PerkinElmer) with Ex=573 nm and Em=610nm.
Keywords: Glucocerebrosidase, beta-glucosidase, Gaucher Disease, pharmacological chaperone, chaperone therapy, high throughput screening, glucocerebrosidase inhibitor, MLSMR, MLSCN, NIH Roadmap, qHTS and NCGC

Chain of Lysosomal acid glucosylceramidase (Homo sapiens) (P04062 whole entry N409S): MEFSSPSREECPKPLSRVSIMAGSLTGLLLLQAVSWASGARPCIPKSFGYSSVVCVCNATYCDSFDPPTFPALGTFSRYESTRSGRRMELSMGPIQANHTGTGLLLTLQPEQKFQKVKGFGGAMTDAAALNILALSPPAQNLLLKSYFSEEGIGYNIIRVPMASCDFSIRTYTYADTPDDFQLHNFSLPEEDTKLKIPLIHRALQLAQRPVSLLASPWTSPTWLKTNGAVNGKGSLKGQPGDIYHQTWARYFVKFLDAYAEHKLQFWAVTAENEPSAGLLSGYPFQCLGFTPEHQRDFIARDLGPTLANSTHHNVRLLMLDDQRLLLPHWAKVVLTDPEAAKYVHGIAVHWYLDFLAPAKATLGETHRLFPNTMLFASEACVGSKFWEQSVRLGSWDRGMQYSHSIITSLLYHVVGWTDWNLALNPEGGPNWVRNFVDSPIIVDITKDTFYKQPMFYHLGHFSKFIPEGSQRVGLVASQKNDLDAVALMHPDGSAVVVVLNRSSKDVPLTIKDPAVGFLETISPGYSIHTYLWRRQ

Point of comparison: `Nc1nc(-c2ccccc2)c(N=Nc2ccc(Cl)cc2)s1`, “activity change, negative = inhibition” value -9.16%. Against it:
- O=C(c1ccc2c(c1)OCCO2)N1CCN(c2nc(-c3cccs3)nc3ccccc23)CC1 — higher, 9.84%
- NS(=O)(=O)c1ccc(S(=O)(=O)N2CCN(c3nc(-c4cccs4)nc4ccccc34)CC2)cc1 — lower, -13.7%
- O=S(=O)(c1ccc(Cl)cc1)N1CCN(c2nc(-c3ccc(Cl)cc3)nc3ccccc23)CC1 — higher, 20%
- O=S(=O)(c1ccc(Cl)cc1)N1CCN(c2nc(-c3ccc(F)cc3)nc3cc(Cl)ccc23)CC1 — higher, 16.7%
- c1csc(-c2nc(NCC3CCCO3)c3ccccc3n2)c1 (stereo not given) — higher, -6.96%
- O=S(=O)(Cc1ccccc1)N1CCN(c2nc(-c3cccs3)nc3ccccc23)CC1 — higher, -0.322%
- N#Cc1ccc(S(=O)(=O)N2CCN(c3nc(-c4cccs4)nc4ccccc34)CC2)cc1 — higher, -5.08%
- CCOc1ccc(N(CC(=O)Nc2ccc(C)cc2)S(=O)(=O)c2c(C)[nH]c(=O)[nH]c2=O)cc1 — lower, -20.8%
- CC1(C)CC(=O)C2=C(C1)c1c(ccc3ccccc13)NC2c1ccc(Br)o1 (stereo not given) — higher, 13.7%
- Cc1ccc(-c2nc(N3CCN(S(=O)(=O)c4ccc(F)cc4)CC3)c3ccc(Cl)cc3n2)cc1 — higher, -6.45%
- COc1cc(OC)c2c(N)c(C#N)c(C(F)(F)C(F)(F)F)nc2c1 — higher, 8.65%
- COc1ccc(-c2nc(N3CCN(S(=O)(=O)c4ccc(C)cc4)CC3)c3ccccc3n2)cc1 — higher, 22.7%
- O=C(Nc1cnn(Cc2ccc(F)cc2)c1)c1cnn2c(C(F)F)cc(-c3ccccc3)nc12 — higher, -6.37%
- O=S(=O)(c1ccccc1)N1CCN(c2nc(-c3ccc(F)cc3)nc3cc(Cl)ccc23)CC1 — higher, 12.6%
- O=S(=O)(c1cccc2ccccc12)N1CCN(c2nc(-c3cccs3)nc3ccccc23)CC1 — lower, -9.47%
- COc1ccccc1NC(=O)COc1ccccc1C(=O)Nc1ccccc1 — lower, -31%
- O=S(=O)(c1ccccc1C(F)(F)F)N1CCN(c2nc(-c3cccs3)nc3ccccc23)CC1 — higher, 4.16%
- c1ccc(CNc2nc(-c3cccs3)nc3ccccc23)cc1 — lower, -24.4%
- CCC(C)c1ccc(NC(=O)c2cnn3c(C(F)F)cc(C)nc23)cc1 (stereo not given) — lower, -16.7%
- O=C(COc1ccccc1C(=O)c1cnn(-c2ccccc2)c1)Nc1ccccc1 — higher, -6.49%
- Cc1ccccc1-c1nccc(NCc2cccs2)n1 — higher, 10.1%
- OCCNc1nc(-c2cccs2)nc2ccccc12 — lower, -15.8%
- Cc1ccc(NC(=O)COc2ccccc2C(=O)Nc2ccccc2)cc1Cl — higher, 2.52%
- Clc1ccccc1-c1nccc(NCc2ccccc2)n1 — higher, -2.27%
- O=C(Nc1cc(Br)ccc1O)c1cnn2c(C(F)F)cc(C3CC3)nc12 — lower, -28.3%
- O=S(=O)(c1ccccc1Cl)N1CCN(c2nc(-c3cccs3)nc3ccccc23)CC1 — higher, 1.96%
- COc1ccccc1OCC(=O)Nc1oc(-c2ccccc2)c(-c2ccccc2)c1C#N — higher, -5.84%
- O=S(=O)(c1ccc2c(c1)OCCO2)N1CCN(c2nc(-c3cccs3)nc3ccccc23)CC1 — lower, -13.9%
- CCc1ccc(NC(=O)c2cnn3c(C(F)F)cc(C)nc23)cc1 — higher, -7.13%
- COc1ccc(N(CC(=O)NC2CCCCC2)S(=O)(=O)c2c(C)[nH]c(=O)[nH]c2=O)cc1 — lower, -12.7%
- CC(=O)Nc1ccc(NC(=O)COc2ccccc2C(=O)Nc2cccc(Cl)c2Cl)cc1 — lower, -13.6%
- O=S(=O)(c1ccc(Cl)cc1)N1CCN(c2nc(-c3cccc(Br)c3)nc3ccccc23)CC1 — higher, 6.57%
- CC(C)(C)c1ccc(S(=O)(=O)N2CCN(c3nc(-c4cccs4)nc4ccccc34)CC2)cc1 — higher, 15.3%

With `Cc1cc(C)cc(N(CC(=O)NC2CCC(C)CC2)S(=O)(=O)c2c(C)[nH]c(=O)[nH]c2=O)c1` (stereo not given) the Potency was 35.5 µM (active).
In the case of `S=C(NCCCc1cnc[nH]1)NCCCN(Cc1ccc(Cl)c(Cl)c1)c1ccc(Br)cn1`, the Potency is reported as 44.7 µM (active).
For `Cc1ccc(S(=O)(=O)N2CCN(c3nc(-c4cccs4)nc4ccccc34)CC2)cc1`, the Potency was “inactive”.
`Cc1cc(C)cc(N(CC(=O)NC2CCCCCC2)S(=O)(=O)c2c(C)[nH]c(=O)[nH]c2=O)c1` was tested, and the Potency was 14.1 µM (active).
`CC(C)(C)C(=O)OCCNc1nc(-c2ccccc2)nc2ccccc12` was tested, and the Potency was 39.8 µM (active).
In the case of `O=S(=O)(c1ccc(Cl)cc1)N1CCN(c2nc(Nc3cc(Cl)ccc3O)nc3ccccc23)CC1`, the Potency is reported as 14.1 µM (active).
